# In PubChem BioAssay AID1508600 (Functional Genomics Laboratory (NCATS/FGL), 2020):
# About 3,700 (7%) of roughly 53,000 sequences were called active. This excerpt belongs to a sample that is enriched for actives. Unmarked numbers belong to inactive results.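 How the source made its calls: active means gene knockdowns whose robust z-score for IL-1 alpha signal is at least 2 or at most -2, so actives lie on both sides; inactive means the rest.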
# Assay: Components of the Cytosolic LPS Sensing Pathway: Gene Identification via Genome-wide siRNA Screen;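 further: robust z of the log signal after scaling to non-targeting control siRNA wells of the plate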
# Details: RAW264.7 macrophages, IL-1a HTRF, actives lie on both sides, screened at 100 nM (by protocol), cells primed 5 h with Pam3CSK4 first
# Procedure, shortened: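 Cells (RAW264.7, 1×10^4 per well) were transfected with siRNA at 100 nM and cultured 48h at 37 degrees C. Pam3CSK4 was added for 5 hours; LipidA transfection followed for 24 hour. IL-1a was then measured by HTRF.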
row,Sequence,z-score
1,GGACAUAGCAUCUUCACUUTT against Mpp3,-1.31
2,GGAGUUUCGCAUGAGCCUGTT against Shroom1,-0.0803
3,CCUGAUUGGGAUCUCAAGATT against Ccdc12,-0.673
4,GCUCAGUGGACAUGCUCUATT against Hpse,-0.502
5,CCCUCUACUACUGCAUCGUTT against Xkr7,1.74
6,GGGCUAUAUAUAUUUCCACTT against Asns,2.75 (active)
7,GGAUGCAGAUGCUGUGGACTT against S100a1,-0.918
8,CCUUAGGACAAGUAUUCUGTT against Cbx6,0.47
9,CCAAUCAACCCUCUAAGCATT against Nphp4,0.576
10,GGAUUCAUGAAAUAAGUCATT against Zfp426,-0.603
11,GCCACUAGUGAAGACAUCCTT against Adamtsl1,-0.149
12,GCUCAGUAAUCGCUGUCUATT against Olfr91,-0.62
13,GCUCUUGACUCACUCAGCATT against Il1bos,-2.01 (active)
14,GGGAAGUUAUAAUGGAAGUTT against Rps15a,2.46 (active)
15,GGCUUUGAUUAUGUUCCCATT against Fcer2a,-0.188
16,CCUGAUCAUGUUGAAGGAATT against Ktn1,0.256
17,GGAGGAACAUAUGCUCAGATT against Lce1e,-2.99 (active)
18,GGCUACAUGAGCUGGAGAATT against Insr,2.71 (active)
19,GCUUUUUACAGGAUAUACATT against Zfp644,-0.143
20,CGGAUUUCAUGGCUCAAGATT against Gfm2,-0.123
21,CCUCAAGAUAAACCGACAATT against Bard1,0.388
22,GCUUUUCAGUCUCAUAGUGTT against Huwe1,0.468

row,Sequence,z-score
1,GGUUAUUUCGGGAGAUAAGTT against Nudcd1,-0.351
2,GCUAGUCAGAAGAAGUACUTT against Actrt2,-0.402
3,GCUUCUUACAGUUUGCCCATT against Vmn1r65,-0.859
4,CGGAGCCAAAUACGAAGGGTT against Jph3,-0.548
5,GGGAACUGACAAAUGGAAGTT against Samsn1,-0.0777
6,GGCUAGCAUUAGCCACAGATT against Enpp3,-2.33 (active)
7,GGAAAAAUCAAAAGUGUUGTT against Tamm41,-1.55
8,CCAGUUUGAUGGUAGACAATT against Tifa,-1.38
9,CCCAUGUACCACUUUGUCATT against Olfr430,-2.05 (active)
10,GGGAUUUGCCAAAGAAUAGTT against AI597479,0.875
11,GGCACUCAAUGGUGAGCAATT against Sipa1,2.03 (active)
12,CUCAAAAUCUGGUGAUAAATT against Adam34,2.66 (active)
13,CCCACUUGUCUACAGCCUATT against Olfr1505,-2.65 (active)
14,GGUGCUGUGUGAGCUUUCATT against Zfp85os,-1.47
15,GACAUAUUUGGGUUUCUAATT against Vmn1r15,-0.645
16,GGGCAGCAGCAAUUUCUGUTT against Ahcyl1,1.39
17,GGCAUGAUGUUCAUGGAUATT against Nup62,-2.04 (active)
18,GCUACAGUAGUAAGACUAATT against Usp53,2.67 (active)
19,GGCCAUCUCUUCUACUGUATT against Glt28d2,0.0935
20,GGAUGUGUCGGGAAAUGCUTT against Frmd5,-1.7
21,CCUGUUAUGACCGUUCAUGTT against Prpf4,0.551
22,GGAAAGGAAAAUCAACUUCTT against Usp14,0.0989

row,Sequence,z-score
1,GCUAGGAGAACCUACAUACTT against Adcy4,-0.368
2,CCUUUAAAGUAAGCAUGUGTT against Slc27a4,0.112
3,GGAUUUGACCAGUAUAAGUTT against Ptgs2,-1.05
4,GGAGGUCCAGGAUUUUAUATT against Styk1,1.12
5,GCAAGAACGCAAGAUUCAATT against Acoxl,0.581
6,CCAAAUGACAGCUAUGGCCTT against Gtf2ird2,-0.312
7,CCGACUCCAGUUGAAUGUUTT against Tgif2,-0.572
8,GGAUACCACUUUAGAACCATT against Fgfr2,0.484
9,GGAUGUUCUCAAACUACAATT against Kdm1b,0.702
10,GGAAAAAAGAUGAAUUGCCTT against Cbx8,1.63
11,GGAAAUUGCACCUUUAAAGTT against Rnf130,0.335
12,GGAACCUCUCAAUUUUGCGTT against Pik3ip1,0.659
13,GUCCUGAAAAUGCUAUUCUTT against Olfr68,0.281
14,GCUUUCACUAAUCAGUACATT against Setd5,-0.0813
15,GAUCGAAGCCUAAGACCGCTT against Cypt3,-0.578
16,GGAAGAGGACCAAAGUGCUTT against Pnpla7,1.75
17,GGAAAUGGAGAAAUAUGCATT against Plod3,-0.167
18,GGCAGUUUUGCAUGUGUGATT against Zfp654,-2.23 (active)
19,GGUUAACAUUUUCAGUCAUTT against Itga2,-0.986
20,GGCUUAUGACGAAUUAGUCTT against Ubn2,0.274
21,CCUUAUGAAUCCCGAGUACTT against Bmp6,-0.0506
22,GGAGCUGAUAAGAAAACUATT against Gbp2,0.486

row,Sequence,z-score
1,CCAAGAAAGACAGUAACUATT against 4930432K21Rik,-0.986
2,GGCUUCCACGUAAUUGUCCTT against Six3os1,0.649
3,GGCUUUUGUCAAGCAGCACTT against Ins2,-0.628
4,CGGACUUACCAAAAGCGCATT against Lss,3.16 (active)
5,GGUCAGAAGAGUUUGCUAATT against Sgms2,0.552
6,GGUCAGGUAGGGAUAUACATT against Dele1,-1.59
7,GCAUGUUUCUAAACUUAGUTT against Sh3rf2,-0.432
8,GGACUUUAUUGAAAAUCUGTT against Zfp365,0.593
9,GGCAAAGUUUGGGAUUACATT against Ntng1,1.17
10,GGAGGUGAUGCAGAUGCUGTT against Gpi1,3.06 (active)
11,CCAGAUUGUGUUCACGAUGTT against Rasgrf2,0.888
12,CCUGGUAUCCAAGAGGAAGTT against Myt1,2.52 (active)
13,GGAGCAGACUUUAAAAUGATT against Stau1,-0.626
14,GGGUUGCUUCAACUUUUAGTT against Mpp1,-0.346
15,GCUCAUGUAUGUGAAUUUGTT against Ptx3,-1.25
16,GGAUUGUCAGAAAUCCUGATT against Adat2,-1.22
17,GGCGCAUUAGCAGAGACUGTT against Mrps5,4.17 (active)
18,CCAUAGCUCUGGAAUGGUGTT against Kcnt1,-2.59 (active)
19,GGAUCCAAGGGCAAAAGAUTT against St6galnac1,-1.36
20,GGAAGUGGAAAAAGUUUAGTT against Brip1,0.442
21,CGGUAAUCAUUGCUGUUCUTT against H2-K1,1.05
22,GGACAAUGAAGAUUUGGAATT against Ush2a,-0.669

row,Sequence,z-score
1,CGACCAGAUGAACUGGUGUTT against Smg9,0.929
2,GGACGACAGUGCAAAGCAUTT against Usb1,-2.33 (active)
3,GGAAGACUACAUAAGAGACTT against Cxcl9,0.103
4,GGGAAAAGAUCGACAAAGATT against Plk2,-0.217
5,GGCCAGGAGAUUCCUAUGATT against Shisa4,-0.304
6,CCGCUUUUGUCAAGUUUUCTT against Asap1,2.65 (active)
7,GGCAAUCUACUCAUUGUUGTT against Olfr1239,-0.719
8,GGACCACUUGUAGUAUUUGTT against Map7d1,0.593
9,GGCAGGUGUUAAGGCUUCATT against Tas2r117,0.873
10,GGUACCAUGAAGGAUUUAUTT against Tspan2,3.24 (active)
11,GGUGUUCUUGAAGUUUAUATT against Zfp157,0.579
12,GGAUCAAUGGUGUCUUUGUTT against Pdzk1,-2.2 (active)
13,GGGAACAAGACAACACAGCTT against Adam11,2.03 (active)
14,GCAAGAGACCAUGAGAAAUTT against Ccdc18,-0.149
15,CCAUAGAGUGGAUAGUCAUTT against Rsl1,0.385
16,CGUGGAUAAAGAUAACCCGTT against Znrd2,-0.117
17,GGAAAAUCAAGACCUAUGGTT against Obox6,-1.37
18,GGCCAUAUCUUAAAGUUAATT against Hcfc1r1,-0.246
19,GGGAAAAAGGAGAACUUCUTT against Cfap161,-1.12
